Experimental data taken from PubChem BioAssay (NCATS).
Inconclusive results are not listed. Active and inactive are the calls of the source. Unless noted, calls come from the whole dose curve; as a rule, active = well fitted curve in the direction sought with a large enough effect; inconclusive = small, poorly fitted or top-dose-only effect, or another doubt; inactive = no such curve, though single readings can be large; an effect the other way counts as inactive or inconclusive.

Tests used:
[1] = target: Cytochrome P450 1A2 (Homo sapiens) (UniProt P05177); assay: p450-cyp1a2 (AID 410; calls by dose curve; note: potency is the fitted concentration of half-maximal effect;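 for activity change, negative = inhibition: -100% = full effect of reference inhibitor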)
Summary of the method: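 Read-out is luminescence from luciferin produced by CYP1A2 demethylation of Luciferin-ME (100uM, at Km). Detection reagent stopped the 60 min NADPH-dependent reaction; signals were normalized to 57 uM furafylline.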

[2] = target: Glucocorticoid receptor (Homo sapiens) (UniProt P04150); assay: GR-GFP Redistribution (AID 450;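 active = compounds whose dose series gives a full or clear partial fitted curve of increased nuclear translocation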; note: potency is the fitted concentration of half-maximal effect); conditions: U2OS GR-GFP nuclear translocation, laser cytometry, 2 h
[3] = target: Glucocorticoid receptor (Homo sapiens) (UniProt P04150); assay: GR-EFC Redistribution (AID 451; calls by dose curve; note: potency is the fitted concentration of half-maximal effect); conditions: CHO-K1 GR-EFC translocation, beta-gal luminescence, 2 h
Summary of the method: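 CHO-K1 cells stably expressing nuclear-localized β-gal enzyme acceptor and GR fused C-terminally to the enzyme donor fragment; ligand-driven nuclear translocation restores β-gal by complementation. Compounds titrated up to 46 uM final, 2 h at 37 °C; luminescence read.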

[4] = target: 3',5'-cyclic-AMP phosphodiesterase 4B (Homo sapiens) (UniProt Q07343); assay: qHTS Assay for Inhibitors of PDE-IV (AID 607; active = well fitted activation curve with a large enough effect in the main read-out, with a control signal flat, not every such curve was filed as active; note: % of control where 0% means no effect)
Summary of the method: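 Live HEK293 cells with a modified cyclic nucleotide-gated (CNG) channel report intracellular cAMP via membrane-potential dye fluorescence (ex 535/em 590 nm). Endogenous PDE-IV was targeted. Compounds were tested at up to 22.9 uM final; RO 20-1724 100 uM served as control.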

[5] = qHTS Assay for Identification of Small Molecule Agonists for Hypoxia Response Element Signaling Pathway (AID 914; active = well fitted activation curve with a large enough effect in the signal ratio, with a control signal flat, not every such curve was filed as active; the % refers to the signal ratio; note: potency is the fitted concentration of half-maximal effect; for activation: % of control where 0% means no effect); conditions: ME-180 HRE-bla reporter, beta-lactamase ratio, CoCl2, 17 h; activation: active compounds read high
Summary of the method: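 ME-180 cells carrying an HRE-driven beta-lactamase reporter were treated with compounds in a titration series plus an EC50 level of CoCl2 for 17 h at 37 degrees Celsius; CCF4 readout as the 460nm/530nm ratio gave AC50 values.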

[6] = target: Dual specificity protein kinase CLK4 (Homo sapiens) (UniProt Q9HAZ1); assay: qHTS Assay for Inhibitors of CDC-like Kinase 4 (Kinase-Glo Assay) (AID 1770); note: nearly all actives have a fitted effect of over 65% in size; note: potency is the fitted concentration of half-maximal effect
Summary of the method: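 25 nM Clk4 with 100 uM RS repeat peptide and 1 uM ATP (final) in Tris pH7.5, 10 mM MgCl2, 4.5 h at room temperature. Remaining ATP measured by Kinase-Glo luciferase luminescence.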

[7] = target: Dual specificity protein kinase CLK4 (Homo sapiens) (UniProt Q9HAZ1); assay: qHTS Assay for Inhibitors of CDC-like Kinase 4 (ADP-Glo Assay) (AID 1771); note: nearly all actives have a fitted effect of over 70% in size; note: potency is the fitted concentration of half-maximal effect
Summary of the method: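 In this ADP-Glo format, 1 uM ATP and 100 uM RS peptide served as substrates for 25 nM Clk4 in Mg2+/EGTA/DTT/Triton buffer; reactions ran 1 hr at room temperature before luminescent ADP quantification.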

[8] = target: Dual specificity protein kinase CLK4 (Homo sapiens) (UniProt Q9HAZ1); assay: qHTS Assay for Inhibitors of CDC-like Kinase 4 (ADP-FP Assay) (AID 1795);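 note: recombinant human CLK4 phosphorylating RS repeat peptide at 1 µM ATP; % is set by controls: 0 for no effect and ±100 for the full control effect; nearly all actives have a fitted effect of over 60% in size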
Summary of the method: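 Recombinant Clk4 (6.25 nM) phosphorylated 100 uM RS repeat peptide with 1 uM ATP in 25 mM Tris pH 7.5, 10 mM MgCl2, 0.5 mM EGTA, 2.5 mM DTT, 0.01% Triton X-100 for 1 h. ADP was detected by Transcreener ADP2 competitive fluorescence polarization after 30 min at room temperature.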

[9] = target: Ubiquitin carboxyl-terminal hydrolase 1 (Homo sapiens) (UniProt O94782); assay: Inhibitors of USP1/UAF1: Pilot qHTS (AID 504865); note: nearly all actives have a fitted effect of over 35% in size; note: potency is the fitted concentration of half-maximal effect
Summary of the method: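 USP1/UAF1 complex at 1 nM preincubated 15 min at room temperature with compound, then Ub-Rho substrate added at 150 nM final. Fluorescence (480/540 nm) read kinetically in 50 mM HEPES pH 7.8, 0.5 mM EDTA, 1 mM TCEP, 0.1 mg/ml BSA, 0.01% Tween-20.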

[10] = Primary qHTS for small molecule stabilizers of the endoplasmic reticulum resident proteome: Secreted ER Calcium Modulated Protein (SERCaMP) assay (AID 1508630); note: % is set by controls: 0 for no effect and ±100 for the full control effect
Summary of the method: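 The SH-SY5Y reporter protocol was run at 3 concentrations up to 38.3 uM (primary) or 11 concentrations (follow-up): 16 h compound, 100 nM thapsigargin for 4 h, then extracellular luciferase luminescence.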

[11] = target: Lysosomal acid glucosylceramidase (Homo sapiens) (UniProt P04062); assay: Glucocerebrosidase-p2 (AID 348; in the data active = potency below about 10 µM; note: potency is the fitted concentration of half-maximal effect); conditions: purified GBA, blue fluorogenic substrate, 40 min
Summary of the method: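 Normal human glucocerebrosidase (0.2 nM) with blue fluorogenic substrate (80 uM final) in citrate/phosphate pH 5.9 with 10mM sodium taurocholate, 0.01% tween-20; 40 min RT, NaOH/glycine stop; fluorescence Ex 365/Em 440; AC50 from a titration from 0.6 nM upwards.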

[12] = AP1 Signaling Pathway (AID 357; active = well fitted curve in either direction with a large enough effect, not every such curve was filed as active; note: % is set by controls: 0 for no effect and ±100 for the full control effect); conditions: ME-180 AP-1-bla reporter, EGF-induced, beta-lactamase ratio, 5 h; at 7.69 µM (top of the series) unless noted
Summary of the method: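 ME-180 cells with beta-lactamase reporter under AP-1 response element, stimulated with EC50 EGF; compounds tested in titration series, 5 h at 37 °C. CCF4 substrate added 2.5 h at room temperature; 460/530 nm emission ratio gave %activity and AC50.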

[13] = NFAT Signaling Pathway (AID 444; active = well fitted curve in either direction with a large enough effect, not every such curve was filed as active;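 note: carbachol stimulus at about its EC50 of 1 µM final; % is set by controls: 0 for no effect and ±100 for the full control effect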); conditions: Jurkat NFAT-bla M1, carbachol, beta-lactamase ratio, 5 h; at 7.69 µM (top of the series) unless noted
Summary of the method: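 Jurkat cells carrying an NFAT-driven β-lactamase reporter and co-transfected muscarinic M1 receptor were treated with compound plus carbachol (1 uM final, an EC50 level) for 5 h at 37 °C. CCF4 loading followed for 1 h at RT; 460/530 nm ratio gave %activity.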

[14] = Stat Signaling Pathway (AID 446; active = well fitted curve in either direction with a large enough effect, not every such curve was filed as active;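 note: ME-180 cervical cancer cells given 40 pM IL-6 alongside compound; SIE-controlled beta-lactamase reporter measured as 460/530 nm FRET emission ratio; % is set by controls: 0 for no effect and ±100 for the full control effect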); conditions: ME-180 (cervical carcinoma) SIE beta-lactamase reporter, IL-6 stimulated, 5 h; at 7.69 µM (top of the series) unless noted
Summary of the method: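 Overnight-plated ME-180 cells bearing a STAT Inducible Element beta-lactamase reporter; 5 h co-exposure to compound and 40 pM IL-6; values normalized to 300 pM IL-6 and 125 nM JAK inhibitor controls.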

[15] = target: Mitogen-activated protein kinase 10 (Mus musculus) (UniProt Q61831); assay: JNK3 AlphaScreen Assay (AID 530; active = well fitted curve in either direction with a large enough effect, not every such curve was filed as active)
Summary of the method: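 Biotinylated GST-cJun(1-79) served as substrate for JNK3 in HepG2 lysates stimulated with IL-1beta and TNF-alpha. ATP was 10 uM final, pH 7.6. Ser73 phosphorylation was quantified by AlphaScreen (680 nm excitation).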

[16] = target: Cytochrome P450 3A4 (Homo sapiens) (UniProt P08684); assay: qHTS Assay for Inhibitors and Substrates of Cytochrome P450 3A4 (AID 884); note: potency is the fitted concentration of half-maximal effect; nearly all actives have a fitted effect of over 50% in size
Summary of the method: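 Luminescent readout of luciferin produced by CYP3A4 (20 nM) dealkylation of Luciferin-PPXE, 25 uM (its KM). NADPH-driven reaction ran 60 min at RT after 10 min compound preincubation; data scaled to 57 uM ketoconazole as 100% inhibition.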

[17] = target: Cytochrome P450 3A4 (Homo sapiens) (UniProt P08684); assay: qHTS Assay for Activators of Cytochrome P450 3A4 (AID 885); note: nearly all actives have a fitted effect of over 65% in size
Summary of the method: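 Using 20nM recombinant human CYP3A4 in potassium phosphate (200mM), substrate Luciferin-PPXE at 25uM, luminescent luciferin detection followed a 60-min RT NADPH reaction; data scaled to 57 uM ketoconazole.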

[18] = target: Cytochrome P450 2C9 (Homo sapiens) (UniProt P11712); assay: qHTS Assay for Inhibitors and Substrates of Cytochrome P450 2C9 (AID 883); note: potency is the fitted concentration of half-maximal effect; nearly all actives have a fitted effect of over 60% in size
Summary of the method: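 Human CYP2C9 (10nM) hydroxylated Luciferin-H (100uM, at its KM) to luciferin in 25mM KPO4. Compound was preincubated 10 min at 37C, then NADPH regeneration started a 60 min reaction at 37C. Luminescence was read after detection reagent, normalized to 57uM sulphaphenazole.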

[19] = target: Cytochrome P450 2D6 (Homo sapiens) (UniProt P10635); assay: qHTS Assay for Inhibitors and Substrates of Cytochrome P450 2D6 (AID 891); note: potency is the fitted concentration of half-maximal effect; nearly all actives have a fitted effect of over 60% in size
Summary of the method: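 Luminescent read-out of luciferin formed by 5 nM human CYP2D6 demethylating 30 uM Luciferin-ME EGE (Km level) over 60 min at room temperature after NADPH regeneration addition. Data normalized to full inhibition by 1.43 uM quinidine.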

[20] = target: Cytochrome P450 2C19 (Homo sapiens) (UniProt P33261); assay: qHTS Assay for Inhibitors and Substrates of Cytochrome P450 2C19 (AID 899); note: potency is the fitted concentration of half-maximal effect; nearly all actives have a fitted effect of over 60% in size
Summary of the method: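 Human CYP2C19 (5nM) with Luciferin-H EGE at 10uM (its KM) in 50mM KPO4 was preincubated with compound for 10 min at 37C. NADPH regeneration started a 60 min 37C reaction. Luciferin was read by luminescence, normalized to 57uM ketoconazole.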

Dual specificity protein kinase CLK4 (Homo sapiens), sequence (Q9HAZ1 whole entry, looked up): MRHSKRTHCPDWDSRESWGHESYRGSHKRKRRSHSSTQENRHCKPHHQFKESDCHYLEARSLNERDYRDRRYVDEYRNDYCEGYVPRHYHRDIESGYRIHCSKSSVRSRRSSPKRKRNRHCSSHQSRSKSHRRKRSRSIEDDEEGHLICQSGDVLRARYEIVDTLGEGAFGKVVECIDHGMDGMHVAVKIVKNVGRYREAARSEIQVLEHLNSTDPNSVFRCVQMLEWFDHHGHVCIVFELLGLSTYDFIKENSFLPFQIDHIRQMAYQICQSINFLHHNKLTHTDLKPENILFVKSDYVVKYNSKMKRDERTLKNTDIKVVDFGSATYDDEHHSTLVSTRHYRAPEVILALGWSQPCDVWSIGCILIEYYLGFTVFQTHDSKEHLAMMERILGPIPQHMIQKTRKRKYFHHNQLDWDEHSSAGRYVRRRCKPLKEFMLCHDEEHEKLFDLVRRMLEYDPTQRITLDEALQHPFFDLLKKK
Cytochrome P450 3A4 (Homo sapiens), sequence (P08684 whole entry, looked up): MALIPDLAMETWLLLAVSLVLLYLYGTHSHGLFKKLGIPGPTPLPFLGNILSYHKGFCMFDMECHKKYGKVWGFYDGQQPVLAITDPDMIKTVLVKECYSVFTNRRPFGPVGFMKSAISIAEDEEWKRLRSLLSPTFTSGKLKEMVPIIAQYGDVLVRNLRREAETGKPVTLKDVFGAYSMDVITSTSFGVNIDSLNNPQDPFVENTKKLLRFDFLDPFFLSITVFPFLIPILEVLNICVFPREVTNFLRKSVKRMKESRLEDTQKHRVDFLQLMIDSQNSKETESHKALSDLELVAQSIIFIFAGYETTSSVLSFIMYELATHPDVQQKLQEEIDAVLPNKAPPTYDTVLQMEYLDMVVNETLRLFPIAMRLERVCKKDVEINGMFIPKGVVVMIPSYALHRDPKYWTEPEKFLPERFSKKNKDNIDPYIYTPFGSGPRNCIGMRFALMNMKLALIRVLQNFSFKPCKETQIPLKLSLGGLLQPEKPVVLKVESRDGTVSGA
Glucocorticoid receptor (Homo sapiens), sequence (P04150 whole entry, looked up, the tested form may be a part): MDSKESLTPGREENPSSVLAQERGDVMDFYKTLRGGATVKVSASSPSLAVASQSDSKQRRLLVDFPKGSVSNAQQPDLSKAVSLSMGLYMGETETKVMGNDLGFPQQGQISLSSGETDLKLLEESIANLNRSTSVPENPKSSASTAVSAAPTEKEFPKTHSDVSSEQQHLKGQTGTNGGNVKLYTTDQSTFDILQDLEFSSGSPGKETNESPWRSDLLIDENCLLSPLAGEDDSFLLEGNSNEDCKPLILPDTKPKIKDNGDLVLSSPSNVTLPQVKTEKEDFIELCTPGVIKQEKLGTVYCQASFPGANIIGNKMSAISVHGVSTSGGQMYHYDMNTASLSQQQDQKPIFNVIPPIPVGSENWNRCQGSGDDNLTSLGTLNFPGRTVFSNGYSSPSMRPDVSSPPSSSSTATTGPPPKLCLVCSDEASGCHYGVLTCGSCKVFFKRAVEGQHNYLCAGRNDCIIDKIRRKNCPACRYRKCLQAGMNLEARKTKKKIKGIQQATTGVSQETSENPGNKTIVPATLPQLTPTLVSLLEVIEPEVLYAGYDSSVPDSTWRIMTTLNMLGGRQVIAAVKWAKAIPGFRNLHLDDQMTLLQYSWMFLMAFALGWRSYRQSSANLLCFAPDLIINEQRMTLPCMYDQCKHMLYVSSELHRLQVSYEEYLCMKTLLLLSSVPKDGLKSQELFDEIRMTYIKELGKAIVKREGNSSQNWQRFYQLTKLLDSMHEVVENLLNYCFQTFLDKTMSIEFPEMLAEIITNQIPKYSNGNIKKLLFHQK
Ubiquitin carboxyl-terminal hydrolase 1 (Homo sapiens), sequence (O94782 whole entry, looked up): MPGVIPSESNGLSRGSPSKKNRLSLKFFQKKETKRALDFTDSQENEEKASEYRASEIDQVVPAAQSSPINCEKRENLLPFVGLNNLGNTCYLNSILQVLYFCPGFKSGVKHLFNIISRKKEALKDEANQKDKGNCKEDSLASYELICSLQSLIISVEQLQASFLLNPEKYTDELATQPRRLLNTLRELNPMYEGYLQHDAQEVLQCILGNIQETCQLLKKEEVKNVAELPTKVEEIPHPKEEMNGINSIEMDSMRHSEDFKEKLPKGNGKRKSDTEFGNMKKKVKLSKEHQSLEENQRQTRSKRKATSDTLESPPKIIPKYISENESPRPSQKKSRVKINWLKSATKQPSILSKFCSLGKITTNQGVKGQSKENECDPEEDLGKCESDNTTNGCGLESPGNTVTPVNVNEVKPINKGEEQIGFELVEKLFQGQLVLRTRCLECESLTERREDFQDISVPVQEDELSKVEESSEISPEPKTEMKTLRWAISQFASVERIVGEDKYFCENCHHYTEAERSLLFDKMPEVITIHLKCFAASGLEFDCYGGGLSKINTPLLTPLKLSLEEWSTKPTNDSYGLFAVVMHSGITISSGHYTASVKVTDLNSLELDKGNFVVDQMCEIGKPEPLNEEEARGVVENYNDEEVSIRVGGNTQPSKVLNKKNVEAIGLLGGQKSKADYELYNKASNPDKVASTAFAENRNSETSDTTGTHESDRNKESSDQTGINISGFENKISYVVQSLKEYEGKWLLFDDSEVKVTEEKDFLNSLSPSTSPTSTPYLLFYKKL
Lysosomal acid glucosylceramidase (Homo sapiens), sequence (P04062 whole entry, looked up): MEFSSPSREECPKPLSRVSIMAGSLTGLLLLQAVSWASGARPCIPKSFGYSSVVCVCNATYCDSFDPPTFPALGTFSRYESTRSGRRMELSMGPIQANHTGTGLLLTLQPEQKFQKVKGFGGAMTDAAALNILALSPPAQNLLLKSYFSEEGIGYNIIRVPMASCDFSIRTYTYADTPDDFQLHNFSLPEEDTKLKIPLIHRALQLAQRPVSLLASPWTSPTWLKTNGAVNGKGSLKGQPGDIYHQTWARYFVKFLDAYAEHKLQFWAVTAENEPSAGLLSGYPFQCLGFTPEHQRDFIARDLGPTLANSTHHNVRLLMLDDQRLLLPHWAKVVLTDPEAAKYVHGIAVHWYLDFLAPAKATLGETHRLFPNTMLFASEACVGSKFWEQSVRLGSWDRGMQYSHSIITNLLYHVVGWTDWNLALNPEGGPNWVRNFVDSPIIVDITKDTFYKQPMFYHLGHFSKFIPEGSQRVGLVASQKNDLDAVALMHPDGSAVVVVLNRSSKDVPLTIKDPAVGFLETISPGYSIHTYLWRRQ
Cytochrome P450 1A2 (Homo sapiens), sequence (P05177 whole entry, looked up): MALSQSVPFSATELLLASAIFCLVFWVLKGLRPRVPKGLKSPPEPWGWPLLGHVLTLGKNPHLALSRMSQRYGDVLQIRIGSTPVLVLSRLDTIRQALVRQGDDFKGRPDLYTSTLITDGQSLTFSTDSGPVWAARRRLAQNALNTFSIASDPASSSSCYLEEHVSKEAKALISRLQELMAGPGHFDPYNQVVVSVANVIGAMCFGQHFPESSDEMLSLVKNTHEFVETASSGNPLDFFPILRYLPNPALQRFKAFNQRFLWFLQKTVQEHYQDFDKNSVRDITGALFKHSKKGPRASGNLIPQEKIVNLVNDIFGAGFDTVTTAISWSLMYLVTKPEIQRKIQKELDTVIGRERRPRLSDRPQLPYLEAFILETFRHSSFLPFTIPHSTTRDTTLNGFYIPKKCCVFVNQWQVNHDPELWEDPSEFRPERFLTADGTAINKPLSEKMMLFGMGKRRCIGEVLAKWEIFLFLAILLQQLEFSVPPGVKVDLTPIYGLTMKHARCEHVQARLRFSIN
3',5'-cyclic-AMP phosphodiesterase 4B (Homo sapiens), sequence (Q07343 whole entry, looked up): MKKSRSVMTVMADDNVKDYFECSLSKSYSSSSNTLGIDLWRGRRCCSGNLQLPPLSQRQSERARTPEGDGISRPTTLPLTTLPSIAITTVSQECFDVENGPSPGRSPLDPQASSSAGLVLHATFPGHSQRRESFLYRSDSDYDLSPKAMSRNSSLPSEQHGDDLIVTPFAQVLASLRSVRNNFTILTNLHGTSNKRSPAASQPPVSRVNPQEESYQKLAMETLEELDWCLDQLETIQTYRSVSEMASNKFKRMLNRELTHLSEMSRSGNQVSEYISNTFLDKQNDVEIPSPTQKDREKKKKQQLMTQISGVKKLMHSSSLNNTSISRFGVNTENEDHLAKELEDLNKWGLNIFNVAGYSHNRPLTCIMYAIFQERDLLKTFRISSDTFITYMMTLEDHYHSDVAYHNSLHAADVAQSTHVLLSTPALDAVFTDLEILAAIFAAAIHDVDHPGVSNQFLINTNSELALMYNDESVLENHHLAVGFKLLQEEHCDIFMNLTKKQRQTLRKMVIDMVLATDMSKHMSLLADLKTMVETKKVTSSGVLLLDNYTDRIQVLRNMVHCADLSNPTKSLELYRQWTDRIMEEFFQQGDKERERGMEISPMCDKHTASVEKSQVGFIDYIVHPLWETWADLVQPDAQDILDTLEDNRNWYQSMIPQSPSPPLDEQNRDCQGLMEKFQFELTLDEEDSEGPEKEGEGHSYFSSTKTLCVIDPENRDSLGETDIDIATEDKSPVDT
Cytochrome P450 2C9 (Homo sapiens), sequence (P11712 whole entry, looked up): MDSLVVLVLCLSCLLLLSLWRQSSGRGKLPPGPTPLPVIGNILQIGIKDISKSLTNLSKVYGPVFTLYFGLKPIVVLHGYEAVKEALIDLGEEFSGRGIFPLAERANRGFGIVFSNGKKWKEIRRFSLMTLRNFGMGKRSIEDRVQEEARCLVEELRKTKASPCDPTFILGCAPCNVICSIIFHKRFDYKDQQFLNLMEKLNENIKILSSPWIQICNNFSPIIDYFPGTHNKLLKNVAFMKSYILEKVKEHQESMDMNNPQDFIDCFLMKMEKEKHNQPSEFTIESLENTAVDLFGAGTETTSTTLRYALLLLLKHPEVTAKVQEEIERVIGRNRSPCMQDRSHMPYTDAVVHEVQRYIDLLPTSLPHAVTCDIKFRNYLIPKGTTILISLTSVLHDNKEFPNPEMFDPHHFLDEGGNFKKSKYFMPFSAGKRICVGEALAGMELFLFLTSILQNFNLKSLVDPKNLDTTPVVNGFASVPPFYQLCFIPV

CN(C)c1ncc2nc(-c3cc(F)cc(F)c3)c(=O)n(CCc3ccccc3)c2n1
inactive: Potency [1] | Potency [2] > 9.22 µM | Potency [3] > 46 µM | Potency [4] | Potency [6] | Potency [7] | Potency [8] | Potency [9] | outcome [10]
active: Potency [5] 2.51 µM

c1csc(CNc2ncncc2-c2ccoc2)c1
active: Potency [1] 2 µM | Potency [16] 2 µM
inactive: Potency [11] > 11.4 µM | activity change, negative = inhibition [12] -12.1% | activity change, negative = inhibition [13] 3.52% | activity, negative = inhibition [14] -10.5% | Potency [2] > 46 µM | Potency [3] > 46 µM | Potency [15] | Potency [4] | Potency [17] | activation [5] 2.26% | Potency [6] | Potency [7] | Potency [9] | outcome [10]

CN1CCN(c2ncnc3ccc(-c4cccnc4)cc23)CC1
active: Potency [6] 12.6 µM | Potency [7] 14.1 µM
inactive: Potency [11] > 11.4 µM | activity change, negative = inhibition [12] -5.19% | activity change, negative = inhibition [13] 17% | activity, negative = inhibition [14] 2.81% | Potency [2] > 46 µM | Potency [3] > 46 µM | Potency [15] | Potency [4] | Potency [17] | activation [5] -3.4% | Potency [9] | outcome [10]

COc1ccc2[nH]cc(CCNc3cc(-c4ccccc4Cl)ncn3)c2c1
inactive: Potency [11] > 11.4 µM | activity change, negative = inhibition [12] 0.747% | activity change, negative = inhibition [13] 9.26% | activity, negative = inhibition [14] -11.7% | Potency [2] > 46 µM | Potency [3] > 46 µM | Potency [15] | Potency [4] | outcome [10]
active: Potency [6] 12.6 µM | Potency [7] 12.6 µM | Potency [9] 20 µM

CNc1ncnc2ccc(-c3cccc(OC)c3)cc12
active: Potency [1] 0.501 µM | Potency [18] 501 nM | Potency [6] 0.501 µM | Potency [7] 0.501 µM
inactive: Potency [11] > 11.4 µM | activity change, negative = inhibition [12] -19.8% | activity, negative = inhibition [14] -20.2% | Potency [2] > 46 µM | Potency [3] > 46 µM | Potency [15] | Potency [4] | Potency [9] | outcome [10]

COc1ccc(CNc2ncncc2-c2cccc(C#N)c2)c(OC)c1
active: Potency [1] 7.94 µM | Potency [16] 0.316 µM | Potency [19] 5.01 µM | Potency [20] 5.01 µM | Potency [6] 28.2 µM | Potency [7] 35.5 µM
inactive: Potency [11] > 11.4 µM | activity change, negative = inhibition [12] -5.26% | activity change, negative = inhibition [13] 13.9% | activity, negative = inhibition [14] 8.97% | Potency [2] > 46 µM | Potency [3] > 46 µM | Potency [15] | Potency [17] | Potency [9] | outcome [10]
